Source: PubChem BioAssay
This is a sample that favours compounds with a hit; in the whole collection about 11% have one here.
L3MBTL1 block = qHTS Assay for the Inhibitors of L3MBTL1 | AlphaScreen L3MBTL1–H3K9me1 peptide binding | Potency, µM (series often up to 57.1 µM), most hits filed as inhibitors | actives 0.66% (n = 230,000) | AID 485360, 2010; note: nearly all actives have a fitted effect of over 60% in size
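Displacement of a biotinylated histone H3(1-15) peptide monomethylated at Lys9 (75 nM) from L3MBTL1 (50 nM) was measured by AlphaScreen after a 30 min room-temperature compound incubation; cefsulodin titration served as intraplate control.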
JMJD2A Tudor inh = qHTS Assay for Inhibitors of JMJD2A-Tudor Domain; AlphaScreen JMJD2A-Tudor / H3K4me3 peptide binding; Potency, µM (top dose mostly 114 µM), usual class: inhibitors; actives 4.4% (n = 390,000); note: nearly all actives have a fitted effect of over 50% in size
PI5P4K alpha inh = qHTS for Inhibitors of phosphatidylinositol 5-phosphate 4-kinase (PI5P4K). actives 1.2% (n = 330,000). Phosphatidylinositol 5-phosphate 4-kinase type-2 alpha (Homo sapiens), P48426. max response, %. AID 652105, 2013. PI5P4Kalpha enzyme, ADP-Glo luminescence, 60 min; hits give low values; active = max response of -50% or lower; inconclusive = between -30% and -50%; inactive = -30% or higher; note: value at the top dose of about 77 µM
Target sequence (P48426 whole entry, looked up): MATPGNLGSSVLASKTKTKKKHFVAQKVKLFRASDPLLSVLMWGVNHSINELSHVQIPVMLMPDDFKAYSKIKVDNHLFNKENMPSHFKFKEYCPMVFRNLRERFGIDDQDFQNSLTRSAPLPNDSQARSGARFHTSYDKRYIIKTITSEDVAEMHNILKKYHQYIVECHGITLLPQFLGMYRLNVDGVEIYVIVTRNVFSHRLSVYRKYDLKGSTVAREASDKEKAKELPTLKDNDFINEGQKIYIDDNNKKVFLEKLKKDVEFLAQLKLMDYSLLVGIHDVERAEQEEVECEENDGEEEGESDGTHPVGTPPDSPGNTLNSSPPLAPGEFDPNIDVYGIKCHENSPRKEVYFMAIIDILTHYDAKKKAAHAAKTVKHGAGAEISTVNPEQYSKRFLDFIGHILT
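ADP-Glo luminescence end-point read after a 60 min room-temperature kinase reaction of PI5P4Kalpha plus substrate, initiated with ATP at 5 microM final. Buffer: 0.038 M HEPES pH 7.4, EGTA, 0.1% CHAPS, 5% DMSO.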
BAZ2B inh = qHTS Assay for Inhibitors of BAZ2B; Potency, µM (highest dose often 114 µM), actives largely listed as inhibitors; Bromodomain adjacent to zinc finger domain protein 2B (Homo sapiens), Q9UIF8; AID 504333, 2011; AlphaScreen BAZ2B-H3K14Ac peptide displacement; actives 4.4% (n = 360,000); note: nearly all actives have a fitted effect of over 60% in size
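Multi-concentration screen (max 110 uM) measuring displacement of acetylated histone H3 peptide from BAZ2B by AlphaScreen, using 50 nM protein, 50 nM peptide and 10 ug/mL streptavidin donor plus Ni-chelate acceptor beads.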
HP1b binding inh = HTS for Inhibitors of HP1-beta Chromodomain Interactions with Methylated Histone Tails. Chromobox protein homolog 1 (Homo sapiens), P83916. AlphaScreen HP1-beta / biotin-H3K9me3 peptide binding. Potency, µM (doses to about 114 µM), most hits filed as inhibitors. actives 0.56% (n = 390,000); note: nearly all actives have a fitted effect of over 70% in size
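AlphaScreen: HP1-beta (50 nM) preformed 30 min with biotin-H3(1-18)K9me3 peptide (50 nM) in PBS pH 7.4, 0.01% Tween-20. Compound added for 30 min at RT, then streptavidin donor/nickel chelate acceptor beads (10 ug/mL) for 30 min.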
G9a inh = qHTS Assay for Inhibitors of Histone Lysine Methyltransferase G9a; Potency, µM (top dose mostly 102 µM), usual class: inhibitors; AID 504332, 2011; G9a H3K9 monomethylation, AlphaScreen, 2 h; actives 8.8% (n = 350,000); note: nearly all actives have a fitted effect of over 75% in size
Target sequence (Q96KQ7 913-1193 limits assumed): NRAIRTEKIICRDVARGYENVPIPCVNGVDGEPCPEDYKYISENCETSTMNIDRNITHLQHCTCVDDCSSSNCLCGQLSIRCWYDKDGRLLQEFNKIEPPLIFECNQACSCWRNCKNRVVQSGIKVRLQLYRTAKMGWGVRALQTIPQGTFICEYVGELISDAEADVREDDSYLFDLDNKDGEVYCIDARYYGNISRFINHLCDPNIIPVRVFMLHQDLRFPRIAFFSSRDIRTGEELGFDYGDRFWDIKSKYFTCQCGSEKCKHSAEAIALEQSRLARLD
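Quantitative HTS format: methyltransferase activity on a biotin-tagged H3K9 peptide is measured by AlphaScreen, using a rabbit anti-monomethyl-H3K9 antibody with streptavidin donor and anti-IgG acceptor beads. Final levels are 20 nM enzyme, 500 nM peptide, 20 uM SAM; 2 h RT.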
Hits are given with their value; – = inactive; ? = inconclusive; · = not tested or not shown; [ ] = dose if it differs, or a comment. Unless noted, calls come from the whole dose curve; as a rule, active = well fitted inhibition curve with a large enough effect; inconclusive = small, poorly fitted or top-dose-only effect; inactive = no such curve, though single readings can be large or run the other way.

SMILES | L3MBTL1 block | JMJD2A Tudor inh | PI5P4K alpha inh | BAZ2B inh | HP1b binding inh | G9a inh
CCCN1C(=O)/C(=c2\s/c(=C3\C=Cc4ccccc4N3CC)c(=O)n2-c2ccccc2)SC1=S | – | · | · | – | · | –
COCCn1c(C)cc(C(=O)COC(=O)c2ccccc2Br)c1C | · | – | – | – | – | ?
Cn1c(=O)[nH]c(=O)c2[nH]c(CN3CCN(Cc4ccccc4)CC3)nc21 | · | – | – | – | – | –
C[N+]12CCCC[C@@H]1CCC(=C(c1cccs1)c1cccs1)C2 (stereo not given in full) | · | · | · | · | · | –[12.7 µM]
C/C(CCN1CCCCc2nc(C)c(C)cc21)=N\O[C@@H](C)c1cn([C@H](CO)Cc2ccccc2)nn1 | – | · | · | – | · | ?
Cc1c(Br)cc(F)c([S+](=O)([O-])N2CCN([S+](=O)([O-])c3ccc4c(c3)OCCO4)CC2)c1F | · | – | · | · | · | ·
CCc1ccccc1NC(=O)C(=O)NCCc1sc(-c2cccc(C)c2)nc1C | · | – | · | – | – | –
Cc1nn(-c2ccccc2)c2c1N(CCCC(=O)NCc1ccc(N(C)C)cc1)C(=O)CS2 | · | 56µM | · | ? | – | ?
O=C(O)CCN1C(=O)/C(=C\c2ccncc2)SC1=S | – | – | – | – | – | 56µM
S=c1[nH]nc(-c2ccncc2)n1/N=C/c1cccc(Cl)c1 | · | 11µM | – | – | – | 1µM
Cc1nc(N2CCCC2)ncc1C(=O)NCc1cccc(Cl)c1 | · | – | · | – | – | –
Cc1ccc(C(=O)/C=C/c2cn(CC(O)CN3CCOCC3)c3ccccc23)cc1 (stereo not given) | – | – | – | ? | – | –
O=C(O)CCN1C(=O)S/C(=C\c2cccnc2)C1=O | – | – | – | ? | – | 71µM
CCC(C)C(NC(=O)OC(C)(C)C)C(=O)NC1COC2CC(n3ccc(=O)[nH]c3=O)OC12 (stereo not given) | · | – | · | · | – | ·
CCc1nnc(NS(=O)(=O)c2ccc(Nc3ccc([N+](=O)[O-])c4nonc34)cc2)s1 | ? | ? | -57 | 22µM | ? | 25µM
COc1cccc(N2CCN(C(=O)c3ccc(CS(=O)c4ccc(C)cc4)o3)CC2)c1 (stereo not given) | · | – | – | – | – | 50.1µM
COc1ccc(CN(Cc2ccc(C(=O)O)cc2)C(=S)Nc2ccccc2Cl)cc1OC | · | – | – | – | – | –
COc1ccc(NC(=O)c2cc(S(=O)(=O)N3CCCCCC3)cn2C)cc1Cl | · | – | · | – | – | –
CCOc1ccc(-c2csc(Cn3c(CN4CCN(C)CC4)nc4ccccc4c3=O)n2)cc1 | – | 22.4µM | – | ? | ? | 22.4µM
O=c1[nH]cnc2sc3c(c12)CN(Cc1ccccc1)CC3 | · | – | – | – | – | 25µM
c1ccc(Nc2nc(-c3ccncc3)cs2)cc1 | – | – | – | – | – | ?
CCCCCCCCCn1ccc(=N)cc1 | – | – | – | – | – | –
COc1cc2c(cc1OC)CN(C(C)C(=O)N1CCc3ccccc31)CC2 (stereo not given) | · | – | – | 56.2µM | – | ?
Cc1cccc2sc(NC(=O)CCn3cccc3)nc12 | · | – | – | · | ? | 50.1µM
CCc1ccc(N=C2NC(=O)/C(=C/c3ccc(OCC(=O)O)c(OC)c3)S2)cc1 | – | 28µM | -75 | 7.1µM | 45µM | ·
SMILES | L3MBTL1 block | JMJD2A Tudor inh | PI5P4K alpha inh | BAZ2B inh | HP1b binding inh | G9a inh
COc1ccc(/C=C2/C(=O)N(c3ccccc3)N=C2C)cc1OC | ? | – | – | – | – | 71µM
CC(C)(C)C(=O)Nc1nc2c(s1)COc1ccccc1-2 | – | – | – | – | – | ?
C/C=C/C=C/C(=O)N1CC2(CC(c3cccc(NC(=O)CCCCC)c3)=NO2)C[C@H]1C(N)=O (stereo not given in full) | · | – | -75.7 | – | – | ?
N=C1c2c(cc(=O)n3c2[nH]c2ccccc23)CN1CCN1CCOCC1 | · | – | – | · | – | 35µM
O=C(O)COn1c(-c2ccccc2)nc2ccc([N+](=O)[O-])cc21 | ? | ? | ? | 50.1µM | – | 44.7µM
S=C(Nc1ccccc1)Nn1cnnc1 | – | – | – | ? | – | 1.4µM
COc1cccc(CN(C)CC(=O)Nc2cccc(S(=O)(=O)N(C)c3ccccc3)c2)c1OC | · | – | – | · | – | ·
CCc1ccc(-n2nc3ccc(NC(=O)c4ccc5c(c4)OCO5)cc3n2)cc1 | · | – | – | ? | – | ?
Cc1ccc2oc(C(=O)Nc3sc4c(c3C(=O)NCc3ccccc3)CCCC4)cc(=O)c2c1 | · | – | · | – | – | –
CN1CN(C)C(c2ccncc2)=C1c1ccncc1 | · | – | – | – | – | 40µM
Cc1ccc2occ(CC(=O)N(Cc3ccc(C(C)C)cc3)C3CCS(=O)(=O)C3)c2c1 (stereo not given) | · | – | · | – | – | –
COc1ccc(OC)c(-n2c(=O)c3ccccc3c3ccccc3c2=O)c1 | – | ? | – | ? | – | 10µM
O=C(Nc1nc2n(n1)C(c1ccc(Cl)cc1)C=C(c1ccccc1)N2)c1ccco1 (stereo not given) | · | – | · | – | – | –
CC(=O)OCC1(C)CN(c2ccccc2)N(C(C)=O)C1=O (stereo not given) | · | – | – | – | – | 25µM
NN/C(=C\[N+](=O)[O-])Nc1ccccc1 | ? | – | – | 56.2µM | – | 20µM
O=c1c2ccccc2sn1-c1nccs1 | – | 5.62µM | -80.9 | 5.01µM | ? | 1.41µM
Cc1ccccc1CNC(=O)C1=Cc2ccccc2OC1 | · | – | · | – | – | –
Cc1oc(C(=O)O)cc1COc1ccc2c3c(c(=O)oc2c1C)CCC3 | · | – | – | 13µM | – | 50µM
C[n+]1cccc2c(Br)ccc([O-])c21 | ? | – | – | – | – | ·
CCCCCC=CCC=CCCCCCCCC(=O)OCC | · | · | · | · | · | –[12.7 µM]
CCCN(CCC)CCCNC(=O)C1CCN(S(=O)(=O)c2cccc3nsnc23)CC1 | · | – | – | – | – | –
Cc1cc(C)cc(S(=O)(=O)N2CCN(c3nc(-c4cccs4)nc4ccccc34)CC2)c1 | · | – | · | · | – | ·
CCc1cccc2c(-c3csc(=NC)n3C)c[nH]c12 | – | – | – | – | – | 50µM
O=C(O)c1ccc(-n2cccc2/C=C2/SC(=O)N(CC(=O)N3CCCC3)C2=O)cc1 | · | 10µM | -59 | 8.9µM | 14µM | 8.9µM
O=C(Cn1cc(S(=O)(=O)Cc2ccc(F)cc2)c2ccccc21)NCc1ccccc1Cl | · | – | · | – | – | –
CCCc1cc(C(=O)N2CCCC(Nc3ccc(C)c(C)c3)C2)n(C)n1 (stereo not given) | · | – | – | – | – | 44.7µM
COC(=O)CN=Cc1c(C)[nH]n(-c2ccccc2)c1=O | – | – | – | – | – | ?
COc1ccc(CNC(=O)Cn2nc(C)c3c(C)n(-c4ccc(C)cc4)nc3c2=O)cc1OC | · | 89µM | – | 79µM | – | ·
